Measurements taken from PubChem BioAssay (NCATS).
Inconclusive results are not listed. Values without a mark were called inactive. Activity calls are given as the source filed them. Calls come from the whole dose curve; as a rule, active = well fitted cell-killing curve with a large enough effect; inconclusive = small, poorly fitted or top-dose-only effect, or effect the other way; inactive = no such curve, though single readings can be large or run the other way.

Experiment: Quantitative High-Throughput drug screen in 47 multiple myeloma cell lines against the NCATS MIPE library collection: OCIMY5_PLB cell viability assay (AID 1918988); note: nearly all actives have a fitted effect of over 65% in size;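 for viability, % of control: 100% = DMSO-treated wells and 0% = wells with media alone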
Settings: OCI-MY5 myeloma viability, ATP luminescence, 48 h; series mostly up to 45.8 µM; viability, % of control: at the top concentration
Procedure, shortened: (§1)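 Plated at 500 cells per well, myeloma lines received MIPE 4.0 compounds by pin tool. Following 48 h culture at 37 °C, CellTiter-Glo luminescence gave viability relative to DMSO and media-only controls.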
Potency is the fitted concentration of half-maximal effect.

| SMILES | Potency | viability, % of control [%] |
| --- | --- | --- |
| COc1cc(C)c(Sc2cnc(NC(=O)c3ccc(CNC(C)C(C)(C)C)cc3)s2)cc1C(=O)N1CCN(C(C)=O)CC1 (centres undefined) | 16.6 µM (active) | – |
| CCNC(=O)Nc1ccc(-c2nc3c(c(N4CCOC[C@H]4C)n2)CCN(C2COC2)C3)cc1 | 1.66 µM (active) | – |
| CON=C(C(=O)N[C@@H]1C(=O)N2C(C(=O)O)=C(Cn3ccc(=N)n3CCO)CS[C@H]12)c1csc(N)n1 | – | 131 |
| COC[C@H](NC(=O)c1cnc(C)s1)C(=O)N[C@@H](COC)C(=O)N[C@@H](Cc1ccccc1)C(=O)[C@@]1(C)CO1 | 0.0372 µM (active) | – |
| COc1cccc2c1C(=O)c1c(O)c3c(c(O)c1C2=O)C[C@@](O)(C(=O)CO)C[C@@H]3O[C@H]1C[C@H](N)[C@H](OC2CCCCO2)[C@H](C)O1 (some centres undefined) | 2.09 µM (active) | – |
| Nc1cccc2c1C(=O)N(C1CCC(=O)NC1=O)C2=O (centres undefined) | 10.5 µM (active) | – |
| O=c1ccn([C@@H]2O[C@H](CO)[C@H](O)[C@@H]2F)c(=O)[nH]1 | – | 157 |
| Cn1cc(CNCC2CCN(c3ncc(C(=O)NO)cn3)CC2)c2ccccc21 | 0.0166 µM (active) | – |
| CC(=O)NCC(=O)N1[C@H]2CC[C@H]1c1cc(Nc3ncc(C(F)(F)F)c(NC4CCC4)n3)ccc12 | 1.18 µM (active) | – |

Experiment: Quantitative High-Throughput drug screen in 47 multiple myeloma cell lines against the NCATS MIPE library collection: OPM1_PLB cell viability assay (AID 1918989); note: nearly all actives have a fitted effect of over 40% in size;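 for viability (% of control): 100% = DMSO-only wells and 0% = media-only wells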
Settings: CellTiter-Glo, 48 h; series mostly up to 45.8 µM; viability (% of control): at the top concentration
Procedure, shortened: as §1

| SMILES | Potency | viability (% of control) [%] |
| --- | --- | --- |
| COc1ccc(C=Cc2cc(OC)c(OC)c(OC)c2)cc1NC(=O)[C@H](N)CO | 0.001 µM (active) | – |
| CCN(CC)Cc1ccc2cc(COC(=O)Nc3ccc(C(=O)NO)cc3)ccc2c1 | 0.264 µM (active) | – |
| CC(=O)OCC(=O)[C@@]1(O)CC[C@H]2[C@@H]3CCC4=CC(=O)CC[C@]4(C)[C@@H]3C(=O)C[C@@]21C | – | 137 |
| COc1ccc2c(c1OC)C(=O)OC2[C@H]1c2c(cc3c(c2OC)OCO3)CCN1C (some centres undefined) | 0.469 µM (active) | – |
| COc1cccc2c1C(=O)c1c(O)c3c(c(O)c1C2=O)C[C@@](O)(C(C)=O)C[C@H]3O[C@H]1C[C@H](N)[C@H](O)[C@H](C)O1 | 0.105 µM (active) | – |
| C[C@H]1O[C@H](O[C@H]2[C@H](O)[C@@H](O)[C@@H](O[C@H]3[C@H](O)[C@@H](O)C(O)O[C@H]3CO)O[C@H]2CO)[C@H](O)[C@@H](O)[C@H]1N[C@H]1C=C(CO)[C@@H](O)[C@H](O)[C@@H]1O (some centres undefined) | – | 154 |
| CC[C@H]1OC(=O)[C@H](C)[C@@H](O[C@H]2C[C@@](C)(OC)[C@@H](O)[C@H](C)O2)[C@H](C)[C@@H](O[C@@H]2O[C@H](C)C[C@H](N(C)C)[C@@H]2O)[C@](C)(OC)C[C@@H](C)C(=O)[C@H](C)[C@@H](O)[C@]1(C)O | – | 115 |
| CN[C@H]1[C@@H](O)[C@@H]2O[C@@H]3O[C@H](C)CC(=O)[C@]3(O)O[C@@H]2[C@@H](NC)[C@H]1O | 8.33 µM (active) | – |
| CC(=O)N[C@H]1[C@@H]([C@H](O)[C@H](O)CO)OC(C(=O)O)=C[C@@H]1N=C(N)N | – | 121 |
| CCCCCCCCc1ccc(CCC(N)(CO)CO)cc1 | 4.69 µM (active) | – |
| Oc1cc(-c2nc(-c3ccccc3)[nH]c2-c2ccncc2)ccc1Cl | 14.8 µM (active) | – |
| C[C@H](CCC(=O)O)[C@H]1CC[C@H]2[C@@H]3[C@H](O)C[C@@H]4C[C@H](O)CC[C@]4(C)[C@@H]3CC[C@]12C | – | 99.1 |
| COC(=O)[C@H](CCCN=C(N)N)NS(=O)(=O)c1ccc(C)cc1 | – | 137 |
| CCOC(=O)[C@H](CCc1ccccc1)N[C@@H](C)C(=O)N1[C@@H](C(=O)O)C[C@H]2CCC[C@@H]21 | 5.26 µM (active) | – |
| Oc1ccc(-c2ccc(-c3cc(Nc4cccc(CNC5CC5)c4)n[nH]3)cc2)c(O)c1 | 1.05 µM (active) | – |
| C=CCNC1=C2C[C@@H](C)C[C@H](OC)[C@@H](O)[C@@H](C)C=C(C)[C@H](OC(N)=O)[C@@H](OC)C=CC=C(C)C(=O)NC(=CC1=O)C2=O | 1.32 µM (active) | – |
| CC(C)(O)Cn1c(NC(=O)c2ccc(-c3cn[nH]c3)s2)nc2cc(CN3CCOCC3)ccc21 | 0.743 µM (active) | – |
| COc1cc(OC)cc(-c2ccc3ncc4ccc(=O)n(-c5ccc(N6CCNCC6)c(C(F)(F)F)c5)c4c3c2)c1 | 4.69 µM (active) | – |
| COc1cc(C)c(Sc2cnc(NC(=O)c3ccc(CNC(C)C(C)(C)C)cc3)s2)cc1C(=O)N1CCN(C(C)=O)CC1 (centres undefined) | 16.6 µM (active) | – |
| CCNC(=O)Nc1ccc(-c2nc3c(c(N4CCOC[C@H]4C)n2)CCN(C2COC2)C3)cc1 | 1.18 µM (active) | – |
